The record followed here is PubChem BioAssay (Tox21).

Inconclusive results are not listed. Where a call stands in place of a potency, no number is given. The source made the active and inactive calls. Unless noted, calls follow the shape of the dose curve; as a rule, active = well fitted cell-killing curve with a large enough effect in the repeat runs (not every such curve was filed as active); inconclusive = weak or mixed curves, or effect the other way; inactive = no such curve, though single readings can be large or run the other way.

Sequence of Bile acid receptor (Homo sapiens) (Q96RI1 whole entry, looked up): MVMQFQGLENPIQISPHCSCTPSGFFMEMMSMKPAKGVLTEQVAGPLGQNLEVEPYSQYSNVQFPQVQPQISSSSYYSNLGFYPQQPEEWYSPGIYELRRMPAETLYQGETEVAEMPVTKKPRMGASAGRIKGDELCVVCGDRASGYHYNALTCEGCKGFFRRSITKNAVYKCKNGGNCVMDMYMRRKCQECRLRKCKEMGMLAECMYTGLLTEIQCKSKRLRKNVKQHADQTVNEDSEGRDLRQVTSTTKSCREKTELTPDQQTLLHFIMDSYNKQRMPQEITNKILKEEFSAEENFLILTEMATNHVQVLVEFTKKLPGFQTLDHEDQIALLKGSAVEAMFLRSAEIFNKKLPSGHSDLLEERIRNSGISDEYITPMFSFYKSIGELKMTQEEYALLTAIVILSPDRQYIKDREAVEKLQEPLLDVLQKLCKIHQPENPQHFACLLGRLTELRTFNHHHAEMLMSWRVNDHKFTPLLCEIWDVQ

Test system in one assay: not listed separately
Kind of assay: qHTS assay to identify small molecule agonists of the farnesoid-X-receptor (FXR) signaling pathway - cell viability counter screen (AID 743218; active = well fitted cell-killing curve with a large enough effect in the repeat runs; also: nearly all actives have a fitted effect of over 45% in size; also: potency is read from the fitted curve at half-maximal effect). The conditions noted are these: FXR-bla HEK293T viability, CellTiter-Glo luminescence, 16 h; series mostly up to 62.6 µM. In a few lines: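 HEK 293T FXR-bla cells; 5 h pre-incubation, 16 h compound exposure at 37 C; LiveBLAzer substrate 2 h RT, then CellTiter-Glo 30 min RT, luminescence.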
A general note: Quantitative high-throughput screening tests each substance at several concentrations.
With `N#Cc1ccc(N(CC(N)=O)CC(F)(F)F)cc1C(F)(F)F`, the Potency entry was “inactive”.

Turning to `CCC[CH2][Sn]([CH2]CCC)([O]C(C)=O)[O]C(C)=O`, the Potency is 11.1 µM (active).

Regarding `O=C(N[C@@H]1N=C(c2ccccc2F)c2cccc3c2N(CC3)C1=O)c1cc2ccccc2[nH]1`, the Potency result is “inactive”.

With `[C-]1=CC=CC1.[Cl][Zr+2][Cl].c1cc[cH-]c1`, the Potency result was “inactive”.

For `C1=CCC=C1`, the Potency entry was “inactive”.

As for `CSC(C)(C)/C=N/O`, the Potency result is “inactive”.

As for `CCNS(=O)(=O)C(F)(F)C(F)(F)C(F)(F)C(F)(F)C(F)(F)C(F)(F)C(F)(F)C(F)(F)F`, the Potency entry was “inactive”.

`CCN(CC)CCc1c[nH]c2ccccc12`: the Potency result is “inactive”.

Turning to `CNC(=O)O/N=C(\C)C(C)S(C)(=O)=O` (stereo not given), the Potency entry is “inactive”.

As to `CC(Cl)CCl` (stereo not given), the Potency entry is “inactive”.

In the case of `COC(=O)c1ccccc1S(=O)(=O)NC(=O)Nc1nc(C)nc(OC)n1`, the Potency result was “inactive”.

As for `c1cc[n+]2c(c1)-c1cccc[n+]1CC2`, the Potency result is “inactive”.

Turning to `O=C(Nc1ccc(F)cc1F)c1cccnc1Oc1cccc(C(F)(F)F)c1`, the Potency result was “inactive”.

For the compound `CCC(C)c1cccc(C(C)CC)c1O` (stereo not given), the Potency entry is “inactive”.

As for `CCN(CC)CCN1C(=O)CN=C(c2ccccc2F)c2cc(Cl)ccc21`, the Potency entry was “inactive”.

`CC#C[C@]1(O)CC[C@H]2[C@@H]3C[C@H](C)C4=CC(=O)CC[C@]4(C)[C@H]3CC[C@@]21C`: the Potency result was “inactive”.

Turning to `CC(C)Br`, the Potency entry was “inactive”.

On to `O=[N+]([O-])c1ccccc1-c1ccccc1`, for which the Potency result was “inactive”.

With `O=c1c2ccccc2c(=O)c2c1cc(Cl)c1[nH]c3c([nH]c12)c(Cl)cc1c(=O)c2ccccc2c(=O)c13`, the Potency result was “inactive”.

Take `CC(C)C(Br)C(=O)NC(N)=O` (stereo not given): the Potency entry was “inactive”.

With `CC[C@]1(O)CC[C@H]2[C@@H]3CCC4=CCCC[C@@H]4[C@H]3CC[C@@]21C`, the Potency result was “inactive”.

With `CCC1(CC)C(=O)N=C(O)NC1=O`, the Potency entry is “inactive”.

On to `CC(C)NCC(O)c1ccccc1Cl` (stereo not given), for which the Potency entry was “inactive”.

The target in another assay is Bile acid receptor (Homo sapiens) (UniProt Q96RI1). Kind of assay: qHTS assay to identify small molecule agonists of the farnesoid-X-receptor (FXR) signaling pathway (AID 743220; active = well fitted activation curve with a large enough effect in the signal ratio in the repeat runs, not every such curve was filed as active; the % refers to the signal ratio). As to conditions: HEK293T FXR-UAS-bla, beta-lactamase FRET ratio, 16 h; series mostly up to 62.6 µM. In a few lines:
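Beta-lactamase reporter under UAS control in GeneBLAzer FXR HEK 293T cells (5000/well) measured with LiveBLAzer FRET substrate after 2 h at room temperature. Compound exposure lasted 16 h at 37C.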
On to `N#Cc1ccc(N(CC(N)=O)CC(F)(F)F)cc1C(F)(F)F`, for which the Potency entry is “inactive”.

Regarding `c1ccc(Nc2ccc(Nc3ccccc3)cc2)cc1`, the Potency entry is “inactive”.

As to `Nc1ccc(Cl)cc1C(=O)c1ccccc1F`, the Potency result is “inactive”.

Regarding `O=S(=O)(O)F`, the Potency entry is “inactive”.

For `CCNS(=O)(=O)C(F)(F)C(F)(F)C(F)(F)C(F)(F)C(F)(F)C(F)(F)C(F)(F)C(F)(F)F`, the Potency result was “inactive”.

Consider `CCN(CC)CCc1c[nH]c2ccccc12`, for which the Potency result is “inactive”.

Take `CNC(=O)O/N=C(\C)C(C)S(C)(=O)=O` (stereo not given): the Potency entry was “inactive”.

Regarding `Cc1ccc(C)c2ccccc12`, the Potency entry is “inactive”.

On to `COC(=O)c1ccccc1S(=O)(=O)NC(=O)Nc1nc(C)nc(OC)n1`, for which the Potency entry was “inactive”.

Consider `O=C(Nc1ccc(F)cc1F)c1cccnc1Oc1cccc(C(F)(F)F)c1`, for which the Potency result was “inactive”.

On to `CCC(C)c1cccc(C(C)CC)c1O` (stereo not given), for which the Potency entry is “inactive”.

As to `CCN(CC)CCN1C(=O)CN=C(c2ccccc2F)c2cc(Cl)ccc21`, the Potency entry is “inactive”.

As to `ClCBr`, the Potency entry was “inactive”.

As for `CC#C[C@]1(O)CC[C@H]2[C@@H]3C[C@H](C)C4=CC(=O)CC[C@]4(C)[C@H]3CC[C@@]21C`, the Potency result was “inactive”.

`CC(C)Br`: the Potency result is “inactive”.

For `O=c1c2ccccc2c(=O)c2c1cc(Cl)c1[nH]c3c([nH]c12)c(Cl)cc1c(=O)c2ccccc2c(=O)c13`, the Potency result is “inactive”.

In the case of `CC(C)C(Br)C(=O)NC(N)=O` (stereo not given), the Potency result is “inactive”.

In the case of `CC[C@]1(O)CC[C@H]2[C@@H]3CCC4=CCCC[C@@H]4[C@H]3CC[C@@]21C`, the Potency entry is “inactive”.

In the case of `CC(C)N(C(=O)SC/C(Cl)=C/Cl)C(C)C`, the Potency entry is “inactive”.

With `NC1CCC(CC2CCC(N)CC2)CC1` (stereo not given), the Potency result was “inactive”.

On to `C=Cc1cccc(CCl)c1`, for which the Potency entry was “inactive”.

Test system in a further assay: not listed separately
Kind of assay: qHTS assay to identify small molecule antagonists of the farnesoid-X-receptor (FXR) signaling pathway - cell viability counter screen (AID 743221). Also: nearly all actives have a fitted effect of over 50% in size. Also: potency is read from the fitted curve at half-maximal effect. The conditions noted are these: FXR-bla HEK293T viability, CellTiter-Glo luminescence, 16 h; series mostly up to 62.6 µM. In a few lines:
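CellTiter-Glo, 30 min RT, luminescence; same wells as the LiveBLAzer FRET read. Cells: FXR-UAS-bla HEK 293T. Treatment: compound with chenodeoxycholic acid 50 uM final, 16 h at 37 C.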
`N#Cc1ccc(N(CC(N)=O)CC(F)(F)F)cc1C(F)(F)F`: the Potency result is “inactive”.

Turning to `c1ccc(Nc2ccc(Nc3ccccc3)cc2)cc1`, the Potency entry is “inactive”.

As for `CCC[CH2][Sn]([CH2]CCC)([O]C(C)=O)[O]C(C)=O`, the Potency is 17.5 µM (active).

Take `COc1cnc(OC)n2nc(NS(=O)(=O)c3c(OCC(F)F)cccc3C(F)(F)F)nc12`: the Potency result is “inactive”.

Turning to `CCN(CC)Cc1nccn1-c1ccc([N+](=O)[O-])cc1C(=O)c1ccccc1Cl`, the Potency entry was “inactive”.

Regarding `O=C(N[C@@H]1N=C(c2ccccc2F)c2cccc3c2N(CC3)C1=O)c1cc2ccccc2[nH]1`, the Potency result is “inactive”.

Turning to `[C-]1=CC=CC1.[Cl][Zr+2][Cl].c1cc[cH-]c1`, the Potency result is “inactive”.

Turning to `Nc1ccc(Cl)cc1C(=O)c1ccccc1F`, the Potency entry is “inactive”.

Consider `CCOP(=O)(Sc1ccccc1)Sc1ccccc1`, for which the Potency result is “inactive”.

As to `O=S(=O)(O)F`, the Potency result was “inactive”.

For the compound `O=[N+]([O-])c1ccc(Cl)c(Cl)c1Cl`, the Potency entry is “inactive”.

As to `CSC(C)(C)/C=N/O`, the Potency result is “inactive”.

In the case of `CCNS(=O)(=O)C(F)(F)C(F)(F)C(F)(F)C(F)(F)C(F)(F)C(F)(F)C(F)(F)C(F)(F)F`, the Potency entry was “inactive”.

Regarding `CCN(CC)CCc1c[nH]c2ccccc12`, the Potency result was “inactive”.

Take `CNC(=O)O/N=C(\C)C(C)S(C)(=O)=O` (stereo not given): the Potency entry was “inactive”.

For the compound `CC(Cl)CCl` (stereo not given), the Potency entry was “inactive”.

With `Cc1ccc(C)c2ccccc12`, the Potency entry is “inactive”.

On to `COC(=O)c1ccccc1S(=O)(=O)NC(=O)Nc1nc(C)nc(OC)n1`, for which the Potency result is “inactive”.

`CC1CN1` (stereo not given): the Potency entry is “inactive”.

Turning to `ClSC(Cl)(Cl)Cl`, the Potency result was “inactive”.

For the compound `O=C(Nc1ccc(F)cc1F)c1cccnc1Oc1cccc(C(F)(F)F)c1`, the Potency result was “inactive”.

For `CCC(C)c1cccc(C(C)CC)c1O` (stereo not given), the Potency result is “inactive”.

Regarding `CCN(CC)CCN1C(=O)CN=C(c2ccccc2F)c2cc(Cl)ccc21`, the Potency entry was “inactive”.

With `ClCBr`, the Potency entry was “inactive”.

Turning to `CC#C[C@]1(O)CC[C@H]2[C@@H]3C[C@H](C)C4=CC(=O)CC[C@]4(C)[C@H]3CC[C@@]21C`, the Potency result was “inactive”.

`CC(C)Br`: the Potency entry was “inactive”.

For the compound `O=[N+]([O-])c1ccccc1-c1ccccc1`, the Potency result is “inactive”.

For the compound `CC(C)NCC(O)c1ccccc1Cl` (stereo not given), the Potency result is “inactive”.

Consider `CC(C)N(C(=O)SC/C(Cl)=C/Cl)C(C)C`, for which the Potency result is “inactive”.

Turning to `NC1CCC(CC2CCC(N)CC2)CC1` (stereo not given), the Potency result is “inactive”.

For `C=Cc1cccc(CCl)c1`, the Potency entry is “inactive”.
